Shown are actives, neighbours in structure and some others; about 22% of the full set was active somewhere.
CHX counter – counter-screen hit for Shiga toxin inhibitors, cycloheximide | max response, % | 12% of 300,000 active | AID 2314 | cell reporter, cycloheximide protein synthesis inhibition counterscreen; in the data active means max response mostly above about 13%, no sharp cut-off; inactive means mostly below about 14%; further: read at 38.3 µM for the half of the compounds with a filed dose; 0% is about no effect
Shiga inhibitor – Shiga toxin inhibition. Vero cells, Shiga toxin protein synthesis inhibition reporter. inhibition, % at 38.7 µM. 9.2% of 290,000 active. AID 2315; in the data active means inhibition mostly above about 28%, no sharp cut-off; inactive means mostly below about 43%; further: 0% is about no effect
LmPK inhibitor – inhibitors of Leishmania mexicana pyruvate kinase. Q27686. purified LmPK, Kinase-Glo ATP luminescence, 1 h. Potency, µM (titrated, usually from 57.5 µM), inactives show at the highest dose activity change, negative = inhibition, actives largely listed as inhibitors. 0.37% of 290,000 active; further: potency means the concentration at half of the fitted maximal effect; on the % scale 0 is the no-effect control and ±100 the full control effect
Target sequence (Q27686 whole entry, looked up): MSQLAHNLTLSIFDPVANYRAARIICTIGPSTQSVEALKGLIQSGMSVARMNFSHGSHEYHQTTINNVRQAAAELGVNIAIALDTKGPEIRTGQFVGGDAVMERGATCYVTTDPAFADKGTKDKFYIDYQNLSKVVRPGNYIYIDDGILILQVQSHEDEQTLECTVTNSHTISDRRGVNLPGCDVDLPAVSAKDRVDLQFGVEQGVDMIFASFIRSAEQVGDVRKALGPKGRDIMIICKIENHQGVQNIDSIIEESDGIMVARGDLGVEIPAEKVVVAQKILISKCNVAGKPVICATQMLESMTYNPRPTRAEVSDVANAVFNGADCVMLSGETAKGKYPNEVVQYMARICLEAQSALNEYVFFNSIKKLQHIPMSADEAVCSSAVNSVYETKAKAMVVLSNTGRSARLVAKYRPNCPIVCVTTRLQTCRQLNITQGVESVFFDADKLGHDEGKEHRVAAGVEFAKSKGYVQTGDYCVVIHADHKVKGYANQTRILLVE
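0.1 nM LmPK, 0.5 mM PEP, 0.1 mM ADP; 50 mM imidazole pH 7.2, 7 mM MgCl2, 50 mM KCl; 1 h RT. Kinase-Glo luminescence readout, normalized to no-enzyme (full inhibition) and uninhibited wells.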
Pf growth 96h – inhibits malaria parasite growth, 96 h | P. falciparum luciferase reporter growth, 96 h | Potency, µM (highest dose often 28.7 µM), for the others: at the top dose activity change, negative = inhibition, usual class: inhibitors | 6.9% of 320,000 active | AID 504834; further: potency means the concentration at half of the fitted maximal effect; on the % scale 0 is the no-effect control and ±100 the full control effect
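Infected RBCs, 2% Hct / 0.05% parasitemia final; luciferase-reporter P. falciparum; cpd 96 h, 37 C, 5% CO2; luciferase detection reagent; luminescence.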
Pf growth 48h – inhibits P. falciparum growth in the first generation, 48 h. P. falciparum luciferase growth in erythrocytes, 48 h. Potency, µM (doses to about 28.7 µM), for inactives: top-dose activity change, negative = inhibition, hits mostly inhibitors. 5.9% of 310,000 active; further: potency means the concentration at half of the fitted maximal effect; on the % scale 0 is the no-effect control and ±100 the full control effect
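Growth was read as firefly luciferase luminescence after a 48 h, 37 C, 5% CO2 exposure of compounds to reporter-bearing P. falciparum cultures (0.1% parasitemia, 2% hematocrit final) in Albumax-supplemented RPMI 1640.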
Starred values were filed as active, the others as inactive; i = inactive; ? = inconclusive; · = no result shown; [ ] = another dose, or the depositor's remark. Unless noted, the call rests on the fitted dose curve; in most records, active means well fitted inhibition curve with a large enough effect; inconclusive means small, poorly fitted or top-dose-only effect, or another doubt; inactive means no such curve, though single readings can be large or run the other way.

SMILES	CHX counter	Shiga inhibitor	LmPK inhibitor	Pf growth 96h	Pf growth 48h
CC1(C)CC(=O)C2=C(C1)Nc1cc3c(cc1C2c1ccc(F)cc1)OCO3 (configuration not stated)	1	-11	2%	5.2µM*	?
COc1ccc(N(CC(=O)Nc2cccc(SC)c2)S(C)(=O)=O)cc1	23*	49*	1%	?	15%
CCN(CC)c1ccc(C2Nc3cccc4cccc(c34)N2)c(O)c1	27*	51*	0%	-21%	3.7µM*
Cc1nnc(SCC(=O)Nc2sc3c(c2C#N)CCCC3)[nH]c1=O	-1	-4	2%	15µM*	7%
O=C(NCCN1CCOCC1)C(=O)NCC1OCCCN1S(=O)(=O)c1cc(F)ccc1F (configuration not stated)	-3	-13	2%	62%	31%
COCc1cc(=O)[nH]c(Nc2nc3ccccc3o2)n1	61*	65*	-6%	-16%	?
Cc1ccc(-c2csc(NCCn3c(-c4ccncc4)nc4ccccc43)n2)cc1	-2	4	1%	0%	-4%
Cc1ccc(S(=O)(=O)N2CCC3(CC2)OCCO3)cc1	15	-4	4%	?	28%
O=C(Cc1ccc([N+](=O)[O-])cc1)Nc1ccc(Cl)cc1	1	19	8%	4%	10µM*
Cc1noc(C)c1COC(=O)c1csc2c1CCC(C)C2 (configuration not stated)	·	·	·	?	12µM*
O=C(COc1ccccc1C(=O)NCc1ccccc1)Nc1ccccc1	·	·	·	-27%	?
O=C(CN1CCCCC1)Nc1nnc(-c2ccc([N+](=O)[O-])cc2)s1	21*	56	7%	101%	-63%
COC(C(=O)N/N=C(\C)c1ccc(C(C)(C)C)cc1)c1ccccc1 (configuration not stated)	1	-5	10%	?	31%
Cc1ccc(C2Nc3ccccc3NC3=C2C(=O)CC(C)(C)C3)c(O)c1 (configuration not stated)	14*	30	-2%	14%	5%
C=CCc1cc(OC)ccc1OCCCCn1cncn1	-3	3	-2%	?	13%
CCCCNC(=O)C(=O)Nc1cc2c3c(c1)CCC(=O)N3CCC2	-9	23	-4%	?	-8%
CN(Cc1ccc(C(C)(C)C)cc1)C(=O)C1CCN(C(=O)Nc2ccccc2)CC1	·	·	·	13µM*	10µM*
CC(=O)c1ccc(NS(=O)(=O)c2ccc(N)cc2)cc1	28*	50*	1%	19%	37%
S=c1[nH]nc(-c2ccc3ccccc3n2)n1-c1ccccc1Cl	5	11	28µM*	12%	-1%
CC(C)N(Cc1ccccc1)C(=O)CN1C(=O)NC(Cc2ccccc2)(c2ccccc2)C1=O (configuration not stated)	-3	-3	0%	12µM*	?
COc1cccc(-c2cc(C(=O)Nc3ccc4c(c3)OCCO4)c3ccccc3n2)c1	22*	21	1%	6.6µM*	9.3µM*
O=C(NCCCN1CCOCC1)c1sc2cc(F)ccc2c1Cl	38*	42*	-2%	57%	46%
C=C(C)CSc1nnc(-c2ccccc2)n1N	24*	75*	-4%	-22%	30%
CCc1ccc(NC(=O)CSc2ccc(-c3ccco3)nn2)cc1	17*	24	-2%	32%	2%
O=C(Nc1nnc(-c2ccc(F)cc2)o1)C1CCCN1S(=O)(=O)c1cccs1 (configuration not stated)	·	·	·	13%	-16%
SMILES	CHX counter	Shiga inhibitor	LmPK inhibitor	Pf growth 96h	Pf growth 48h
COc1ccc(NCN2C(=O)C3C4C=CC(C4)C3C2=O)cc1 (configuration not stated)	-2	-5	-5%	10µM*	1%
O=C(Nc1ccccc1)c1ccsc1	27*	54	-2%	29%	33%
CC1(C)Cc2c(cnn2-c2ccc(F)cc2)C(NC(=O)CCn2cncn2)C1 (configuration not stated)	25*	16	-6%	?	-2%
COc1cc(NC(=O)c2cc(C)nc3ccccc23)cc(OC)c1	11	21	4%	12%	2%
C/C(=N\NC(=O)c1cccnc1)c1ccc(C)c([N+](=O)[O-])c1	11	13	-2%	-28%	4%
Cc1cccc(C)c1OCc1cc(C(=O)N(C)CCc2ccccn2)no1	11	-23	0%	20%	-10%
O=C(NC(=S)NNS(=O)(=O)c1ccccc1)c1ccc([N+](=O)[O-])cc1	-2	-17	0%	?	-9%
CCOCCCN1C(=O)CN(C2CCCCCC2)C(=O)C1c1ccc(OC)cc1 (configuration not stated)	-8	-2	0%	0.83µM*	?
O=C(NNS(=O)(=O)c1ccccc1)C(O)(c1ccccc1)c1ccccc1	6	-3	2%	-2%	9%
COc1ccccc1CN1CCCC(CN(CCN(C)C)C(=O)C2CCCC2)C1 (configuration not stated)	-2	6	-1%	?	?
C=C(C)c1cccc(C(C)(C)NC(=O)NC(c2ccccc2)c2ccc(OC)cc2)c1 (configuration not stated)	6	-9	0%	12µM*	?
O=C(Nc1ccc(N2CCN(C(=O)c3ccc(Cl)cc3)CC2)cc1)c1ccc2c(c1)OCCO2	-2	-4	-8%	?	·
COc1cc(OC)cc(C(=O)O/N=C(\N)c2cccc(C)c2)c1	13	44	1%	7%	?
O=C(NCc1ccccc1)Nc1cccn(Cc2cccc(F)c2)c1=O	6	4	2%	?	11%
Cc1ccc(C(=O)C(OC(=O)CNS(=O)(=O)c2ccccc2)c2ccccc2)cc1 (configuration not stated)	-3	16	2%	94%	?
CSCCC(NC(=O)c1ccco1)C(=O)Nc1ccncc1 (configuration not stated)	-1	17	-7%	7%	3%
Cc1ccc(Cl)cc1NC(=O)c1cc2ccccc2cc1O	9	19	2%	0.29µM*	0.93µM*
CCOC(=O)COc1ncn(-c2ccccc2)n1	-1	-6	-5%	?	·
Cn1c(SCC(=O)NC2CCCc3ccccc32)nnc1C1CC1 (configuration not stated)	·	·	·	14%	?
CCOc1cc(CNc2ccc3c(c2)OCCO3)cc(Br)c1OC	11	6	2%	?	·
Nc1nnc(-c2ccncc2)s1	1	-3	-8%	57%	16%
O=C(/C=C/c1ccco1)Nc1ccc2c(c1)OCCO2	30*	69*	0%	187%	i
COc1cccc(C(=O)OCC(=O)NCCCc2ccccc2)c1	-2	-7	3%	18%	·
CC#CCCCC(=O)Nc1cccc(C(=O)O)c1	25*	82*	2%	10µM*	143%
CC1CCN(S(=O)(=O)c2ccc(N/N=C(/C#N)C(N)=O)cc2)CC1	10	-12	-1%	?	-4%
Cc1ccc(N2NC(C)(c3cccs3)NC2=S)cc1 (configuration not stated)	31*	74*	6%	?	17%
